# Bioassay records from PubChem BioAssay.
# In the library only some 7.9% were active in any assay of this set; here they are far more common.
# HT1080NT lethal – kills 2HG-producing HT-1080-NT fibrosarcoma cells; HT-1080-NT fibrosarcoma viability, CellTiter-Glo ATP luminescence, 48 h; Potency, µM (series often up to 46.1 µM), without a hit: at the top dose activity, negative = less viability, hits mostly cytotoxic; 1.6% of 360,000 active; AID 686970;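 note: NT is the 2HG producing partner of a matched IDH1 knockdown line; 0% = DMSO-treated cells and -100% = media-only wells without cells; nearly all actives have a fitted effect of over 55% in size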
#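 750 cells/well, RPMI + 5% FBS; 2 h settle, compound pin-transfer, 48 h at 37 degrees C. CellTiter-Glo 10 min RT, luminescence. Normalized to DMSO and media-only wells.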
# SW480 rerep – induces DNA re-replication in SW480 colon adenocarcinoma cells | Potency, µM (top dose mostly 46.1 µM), for inactives: at the highest dose re-replication activation, most hits filed as activators | 1.8% of 340,000 active | SW480 DNA re-replication, Hoechst DNA content imaging, 48 h; note: % of control where 0% means no effect; nearly all actives have a fitted effect of over 55% in size
#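 DNA re-replication was detected as more nuclei of elevated Hoechst intensity after 48 hr exposure to compound (23 nL pinned per well of 250 cells).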
# HT1080 IDH1KD tx – HT-1080 IDH1 knockdown cell toxicity (counter line). HT-1080 IDH1 knockdown viability, ATP luminescence, 48 h. Potency, µM (doses to about 46.1 µM), for inactives: at the top dose activity, negative = toxicity, usual class: cytotoxic. 2% of 360,000 active;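 note: 0% = DMSO wells and -100% = cell-free medium wells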
#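 Using the IDH1-knockdown HT-1080 line run in the same batch and compound series as the NT line, viability after 48 h at 37 °C was determined by CellTiter-Glo luminescence and expressed as % activity.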
# KB-3-1 tox – KB-3-1 parental cell cytotoxicity | KB-3-1 viability, CellTiter-Glo ATP luminescence, 72 h | 1.4% of 400,000 active | AID 1347075 | Potency, µM (top dose mostly 46.1 µM), most hits filed as cytotoxic; note: % is set by controls: 0 for no effect and ±100 for the full control effect; nearly all actives have a fitted effect of over 60% in size
#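 KB-3-1 parental drug-naive adenocarcinoma cells in DMEM/10% FBS, incubated 72 h at 37 C with pin-transferred compounds across a concentration series. Viability by CellTiter-Glo luminescence; concentration-response curves fitted after normalization.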
# KB-V1 MDR tox – kills drug-selected multidrug resistant KB-V1 cells; 3.4% of 400,000 active; Potency, µM (doses to about 46.1 µM), actives largely listed as cytotoxic; KB-V1 MDR cells viability, CellTiter-Glo, 72 h; note: % is set by controls: 0 for no effect and ±100 for the full control effect; nearly all actives have a fitted effect of over 60% in size
#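 Cytotoxicity via CellTiter-Glo luminescence after 72 h compound exposure at 37 degrees C. Cells: drug-selected KB-V1 line, DMEM phenol-red free plus 10% FBS. Compounds tested at multiple concentrations; normalized data fitted to concentration-effect curves.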
# MCF10A rereplic – inducers of DNA re-replication in MCF 10A breast cells | Potency, µM (titrated, usually from 46.1 µM), for the others: at the highest dose activity, positive = re-replication, usual class: activators | MCF 10A DNA re-replication, Hoechst nuclear intensity, 48 h | 2.9% of 350,000 active; note: % of control where 0% means no effect; nearly all actives have a fitted effect of over 50% in size
# * = called active by the depositor; i = inactive; ? = inconclusive; nt = no result shown. Calls come from the whole dose curve; as a rule, active = well fitted curve in the direction sought with a large enough effect; inconclusive = small, poorly fitted or top-dose-only effect, or another doubt; inactive = no such curve, though single readings can be large; an effect the other way counts as inactive or inconclusive. Potency is the fitted concentration of half-maximal effect.
SMILES,HT1080NT lethal,SW480 rerep,HT1080 IDH1KD tx,KB-3-1 tox,KB-V1 MDR tox,MCF10A rereplic
CC(C)c1ccc(N2C(=O)CSC23C(=O)N(Cc2cccc(F)c2)c2ccccc23)cc1 (stereo unspecified),nt,nt,nt,21µM*,13µM*,nt
Nc1c(Cl)cc(C(=O)NC2CC2)cc1Cl,3%,-6%,11%,i,i,-9%
COc1ccc(-c2nnc3n2N=C(C)CS3)cc1,6%,-6%,3%,i,i,1%
COc1ccc(-n2ncc(C(=O)N3CCc4ccccc4C3)c2C2CCN(C(=O)OC(C)(C)C)CC2)cc1,nt,nt,nt,i,i,nt
COc1cc(CN2CCC(C(=O)NC(c3ccc(F)cc3)c3ncccc3C)CC2)cc(OC)c1 (stereo unspecified),-18%,nt,-25%,i,i,nt
Nc1cccc(-c2cn3cc(C(F)(F)F)cc(Cl)c3n2)c1,-25%,0%,-4%,i,?,19%
O=C(N/N=C1\CCSc2ccc(F)cc21)c1cccnc1,6%,-12%,8%,i,i,-4%
Cc1csc(NC(=O)c2ccc(OCC3CCCO3)cc2)n1 (stereo unspecified),-15%,-4%,0%,i,13µM*,-6%
CCCN(C(=O)Cn1cnc2sc(C)c(S(=O)(=O)N3CCN(c4ncccn4)CC3)c2c1=O)c1cccc(C)c1,nt,nt,nt,i,i,nt
Cc1ccc(S(=O)(=O)N2CCCCC2)cc1C(=O)N(C)CC(=O)Nc1ccc(Cl)c(C(F)(F)F)c1,10%,?,3%,?,?,23µM*
CCOC(=O)c1ccc(Cl)c(NC(=O)c2ccc(-c3ccccc3)cc2)c1,11%,-1%,18%,?,i,3.7µM*
CC(Oc1ccccc1)C(=O)Nc1ccc(C(=O)OCc2cc(=O)n3ccsc3n2)cc1 (stereo unspecified),nt,nt,nt,i,i,nt
CC(C)CC(=O)Nc1nc(-c2ccc(S(=O)(=O)N3CCOCC3)cc2)cs1,?,-24%,-13%,i,?,?
CC(C)(C)S(=O)N1Cc2cc(C(=O)NCc3ccc4c(c3)OCO4)nc(-c3cccc(-c4cc5ccccc5o4)c3)c2[C@@H]1CCO (stereo partly specified),23µM*,nt,?,?,i,nt
CC(=O)Nc1ccc(S(=O)(=O)NCC2CCC(C(=O)NCCC3=CCCCC3)CC2)cc1 (stereo unspecified),11%,-1%,12%,i,i,16%
Cc1ccc(CNC(=O)C2CCC(=O)N(Cc3ccc(Cl)cc3)C2)cc1F (stereo unspecified),-2%,-6%,4%,i,i,-2%
COc1cc2ncnc(N3CCN(C(=O)Nc4ccc(Oc5ccccc5)cc4)CC3)c2cc1OC,nt,nt,nt,i,i,nt
C=CCNC(=O)Cc1c(OC)ccc2cc(Br)ccc12,-13%,2%,-12%,?,21µM*,-1%
COc1cccc(/C=N/Nc2ccc(S(=O)(=O)O)cc2)c1O,11%,-4%,0%,i,i,-3%
COc1cc(C2C3=C(COC3=O)Oc3cc4c(cc32)OCO4)cc(OC)c1O (stereo unspecified),0.46µM*,?,?,?,?,?
CCN(CC)c1ccc(/C=C2\SC(=O)N(C(C)C)C2=O)o1,16µM*,?,7.3µM*,?,i,3.7µM*
O=C(Nc1cccnc1)c1cc2c(ccc3ccccc32)o1,-8%,-4%,0%,?,13µM*,12%
Cc1cc(C)cc(-n2c3ccc(NC(=S)NC4CCCCC4)cc3c(=O)n2C)c1,?,nt,-16%,?,i,nt
Cc1cc(OC(=O)c2cc(-c3ccc4c(c3)OCCO4)on2)ccc1Cl,nt,nt,nt,i,i,nt
CCOC(=O)N1CCc2c(sc3c2C(=O)NC(c2cc(OC)c(OC)c(OC)c2)N3)C1 (stereo unspecified),nt,nt,nt,16µM*,i,nt
SMILES,HT1080NT lethal,SW480 rerep,HT1080 IDH1KD tx,KB-3-1 tox,KB-V1 MDR tox,MCF10A rereplic
CCCc1ccc(O)c(N=Cc2cc(Br)cc(OCC)c2O)c1,?,?,23µM*,i,i,?
COc1ccc(NC(=O)CN(C)C(=O)c2ccc(S(=O)(=O)Nc3ccccc3C)cc2)cc1,14%,-7%,16%,i,i,-2%
CN(C1CCCCC1)S(=O)(=O)c1ccc(NC(=S)NC(=O)c2cccs2)cc1,2.5µM*,?,7.9µM*,?,?,3%
Cc1cc(C)c(OCC(=O)Nc2ccccc2N2CCCCC2)c(C)c1,-3%,?,-14%,i,16µM*,17%
O=C(O)CCn1c2c(c3ccccc31)C[C@H](NS(=O)(=O)c1ccc(F)cc1)CC2,nt,7%,nt,nt,nt,8%
O=C1c2oc3ccc(F)cc3c(=O)c2C(c2ccccc2)N1CC1CCCO1 (stereo unspecified),12%,-6%,3%,i,8.2µM*,-6%
CCOC(=O)c1cc(OC(=O)c2cc(OC)cc(OC)c2)n(-c2ccccc2)n1,nt,nt,nt,i,i,nt
Cc1ccc(S(=O)(=O)NCC(=O)NC2CC2)cc1,4%,-10%,3%,i,?,1%
O=C(Cn1cccc1C(=O)c1ccccc1)NCc1ccccc1,19%,2%,7%,i,23µM*,10%
Cc1nc(-c2cccnc2)sc1C(=O)Nc1cccc(C(F)(F)F)c1,10%,-3%,18%,i,16µM*,8%
O=C(Cn1cc(S(=O)(=O)N2CCCC2)c(S(=O)(=O)N2CCCC2)c1)Nc1cccc(F)c1,nt,nt,nt,i,i,nt
COCCNC(=O)c1cc(-c2cccs2)on1,-10%,1%,-28%,21µM*,21µM*,-6%
CCCCNC1=CC(=O)C(=O)c2ccccc21,-5%,-40%,23µM*,i,i,7%
CCN(CC)S(=O)(=O)c1cccc(NC(=O)c2cncc(Br)c2)c1,0%,18%,-6%,i,i,-1%
C[C@H]1CN([C@@H](C)CO)C(=O)CCCn2cc(nn2)CO[C@@H]1CN(C)C(=O)Nc1ccc(N2CCCCC2)cc1,20%,nt,6%,i,?,nt
